What all share (design): scale not given: direction of the effect not stated beside the values
Experiment [1] addresses Protein translocase subunit SecA (Escherichia coli (strain K12)) (UniProt P10408). In words: Assay to Identify E. coli SecA ATPase Inhibitors. The class given is functional. The note with it: 30 µM.
The target of experiment [2] is T1, Ubiquitin-activating enzyme e1, putative (Leishmania donovani (strain BPK282A1)) (UniProt E9BSI1).
T1 sequence (whole entry): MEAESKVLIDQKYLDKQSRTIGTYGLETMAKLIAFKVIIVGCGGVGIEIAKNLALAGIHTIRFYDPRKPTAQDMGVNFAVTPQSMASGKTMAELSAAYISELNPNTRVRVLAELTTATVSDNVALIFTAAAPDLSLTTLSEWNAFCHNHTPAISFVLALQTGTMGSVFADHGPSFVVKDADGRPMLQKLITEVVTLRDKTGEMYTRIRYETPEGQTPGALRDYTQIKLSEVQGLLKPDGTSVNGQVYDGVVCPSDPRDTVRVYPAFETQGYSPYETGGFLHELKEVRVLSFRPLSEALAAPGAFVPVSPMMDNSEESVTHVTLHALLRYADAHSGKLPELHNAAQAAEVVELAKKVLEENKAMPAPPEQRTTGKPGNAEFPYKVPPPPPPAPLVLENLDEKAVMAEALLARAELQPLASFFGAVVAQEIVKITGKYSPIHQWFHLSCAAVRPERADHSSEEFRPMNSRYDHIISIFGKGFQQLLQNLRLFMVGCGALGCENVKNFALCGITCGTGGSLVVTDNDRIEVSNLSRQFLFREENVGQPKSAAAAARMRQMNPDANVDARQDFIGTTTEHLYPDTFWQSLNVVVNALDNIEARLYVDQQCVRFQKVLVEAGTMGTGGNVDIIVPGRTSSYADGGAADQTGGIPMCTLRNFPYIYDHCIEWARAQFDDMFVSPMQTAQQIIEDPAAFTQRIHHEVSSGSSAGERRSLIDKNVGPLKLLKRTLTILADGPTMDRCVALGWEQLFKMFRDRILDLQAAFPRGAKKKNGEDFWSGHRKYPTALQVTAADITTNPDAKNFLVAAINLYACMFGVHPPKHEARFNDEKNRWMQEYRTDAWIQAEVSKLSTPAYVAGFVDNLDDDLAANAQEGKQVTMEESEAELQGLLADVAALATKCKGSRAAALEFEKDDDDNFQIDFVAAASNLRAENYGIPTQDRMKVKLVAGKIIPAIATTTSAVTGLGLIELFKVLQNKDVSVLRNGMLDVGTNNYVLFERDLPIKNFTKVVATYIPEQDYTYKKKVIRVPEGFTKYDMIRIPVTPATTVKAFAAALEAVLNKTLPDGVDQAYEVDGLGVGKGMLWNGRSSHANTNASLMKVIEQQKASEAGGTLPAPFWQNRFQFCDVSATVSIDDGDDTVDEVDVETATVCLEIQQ
Briefly: Leishmania donovani Ubiquitin Activating Enzyme (LdE1). The class given is functional. To be noted: 30 µM.

The target in experiment [3] is AMP-activated protein kinase, AMPK (Homo sapiens) (UniProt P54646+O43741+P54619+Q9UGJ0+Q9Y478+Q13131+Q9UGI9). Briefly: AMP-dependent Kinase enzyme assay. An in vitro enzyme assay that detects ADP turnover that is directly proportional to AMPK activity. This uses naive AMPK that is activated during the assay with MK-8722. The class given is functional. To be noted: 30 µM.

For experiment [4], the target named is Sialic acid-binding Ig-like lectin 9 (Homo sapiens) (UniProt Q9Y336). In words: Hs-Siglec9 ALPHAscreen SOP 20170721. The note with it: 10 µM. Background: Bead proximity is the source of the signal in Alpha formats.
Experiment [5] has as its system Trypanosoma cruzi. In words: Trypanosoma cruzi phosphomannomutase and mannose-1-phosphate guanylyltransferase assay. To be noted: 10 µM. The format is functional.
In experiment [6] the target is T2, Arginase-2, mitochondrial (Homo sapiens) (UniProt P78540).
T2 sequence (whole entry): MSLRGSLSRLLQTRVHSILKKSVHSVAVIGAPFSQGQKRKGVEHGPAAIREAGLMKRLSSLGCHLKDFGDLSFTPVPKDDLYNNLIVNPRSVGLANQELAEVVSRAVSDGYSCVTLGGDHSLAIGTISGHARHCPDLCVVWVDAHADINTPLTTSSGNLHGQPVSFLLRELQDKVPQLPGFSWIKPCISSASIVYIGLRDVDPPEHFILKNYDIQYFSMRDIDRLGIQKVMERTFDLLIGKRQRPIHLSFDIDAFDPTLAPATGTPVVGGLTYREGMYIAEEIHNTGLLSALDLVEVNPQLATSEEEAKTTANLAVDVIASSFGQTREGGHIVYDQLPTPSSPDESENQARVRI
In words: in vitro enzyme assay to detect the production of urea directly proportional to the activity of Arginase II. Also: in the data most compounds retested in dose-response had high values. The class given is functional. To be noted: 33.3 µM.

The target in experiment [7] is T3, Proteasome subunit beta (Trypanosoma cruzi) (UniProt O96673).
T3 sequence (whole entry): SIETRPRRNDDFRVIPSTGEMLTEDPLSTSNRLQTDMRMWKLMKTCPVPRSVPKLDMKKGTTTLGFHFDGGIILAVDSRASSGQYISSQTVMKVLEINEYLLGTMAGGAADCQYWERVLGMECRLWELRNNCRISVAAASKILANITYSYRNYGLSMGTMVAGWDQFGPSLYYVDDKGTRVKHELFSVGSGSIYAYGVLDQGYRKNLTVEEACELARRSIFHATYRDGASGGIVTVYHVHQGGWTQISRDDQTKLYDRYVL
Briefly: Trypanosoma cruzi proteasome chymotrypsin-like activity (TcProtChymo) assay. Also: in the data most compounds retested in dose-response had high values. The note with it: 9.37 µM. The class given is functional.

For experiment [8], the species on record is Homo sapiens. Briefly: To identify inhibition of the IFN signalling (Jak-Stat) pathway via expression of an eGFP reporter gene under the control of an IFN-stimulated response element (ISRE) containing MxA promoter. The class given is functional. To be noted: 30 µM. (A reporter such as luciferase makes a cellular process visible.)
The target in experiment [9] is T4, Tyrosyl-tRNA synthetase, putative (Trypanosoma cruzi (strain CL Brener)) (UniProt Q4DSP6).
T4 sequence (whole entry): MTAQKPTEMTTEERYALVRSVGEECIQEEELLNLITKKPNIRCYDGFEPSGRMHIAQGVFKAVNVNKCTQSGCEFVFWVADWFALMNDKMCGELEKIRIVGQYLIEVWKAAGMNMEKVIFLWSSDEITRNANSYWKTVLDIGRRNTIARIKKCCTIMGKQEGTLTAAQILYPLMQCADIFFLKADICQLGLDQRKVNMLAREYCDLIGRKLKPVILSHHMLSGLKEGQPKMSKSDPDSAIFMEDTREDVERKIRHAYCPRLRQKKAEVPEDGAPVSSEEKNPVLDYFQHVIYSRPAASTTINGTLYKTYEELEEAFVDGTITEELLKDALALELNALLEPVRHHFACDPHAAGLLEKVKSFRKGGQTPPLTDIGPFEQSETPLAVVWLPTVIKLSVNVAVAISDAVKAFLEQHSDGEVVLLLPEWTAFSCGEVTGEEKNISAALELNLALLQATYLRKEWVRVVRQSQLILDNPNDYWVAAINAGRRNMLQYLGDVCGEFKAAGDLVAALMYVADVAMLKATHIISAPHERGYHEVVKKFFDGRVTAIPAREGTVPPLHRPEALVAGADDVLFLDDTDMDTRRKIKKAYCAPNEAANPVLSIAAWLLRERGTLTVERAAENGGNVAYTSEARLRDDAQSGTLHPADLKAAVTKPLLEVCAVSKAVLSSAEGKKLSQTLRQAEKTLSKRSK
In words: Trypanosoma cruzi tyrosyl tRNA synthetase (TcYRS) _High Tyrosine SOP. Also: in the data most compounds retested in dose-response had high values. To be noted: 30 µM. The class given is functional.

The target of experiment [10] is T4, Tyrosyl-tRNA synthetase, putative (Trypanosoma cruzi (strain CL Brener)). In words: Trypanosoma cruzi tyrosyl tRNA synthetase (TcYRS) SOP. The note with it: 30 µM. The class given is functional.
Experiment [11] has as its target Chromo domain-containing protein 1 (Saccharomyces cerevisiae (strain ATCC 204508 / S288c) (Baker's yeast)) (UniProt P32657). Briefly: ScCHD-1 Enzyme Inhibition Assay. Also: in the data most compounds retested in dose-response had high values. To be noted: 30 µM. The format is functional.

SMILES strings stand for the structures. For some of these results: Measured potencies and affinities stand elsewhere.

Sialic acid-binding Ig-like lectin 9 (Homo sapiens), sequence (Q9Y336 whole entry): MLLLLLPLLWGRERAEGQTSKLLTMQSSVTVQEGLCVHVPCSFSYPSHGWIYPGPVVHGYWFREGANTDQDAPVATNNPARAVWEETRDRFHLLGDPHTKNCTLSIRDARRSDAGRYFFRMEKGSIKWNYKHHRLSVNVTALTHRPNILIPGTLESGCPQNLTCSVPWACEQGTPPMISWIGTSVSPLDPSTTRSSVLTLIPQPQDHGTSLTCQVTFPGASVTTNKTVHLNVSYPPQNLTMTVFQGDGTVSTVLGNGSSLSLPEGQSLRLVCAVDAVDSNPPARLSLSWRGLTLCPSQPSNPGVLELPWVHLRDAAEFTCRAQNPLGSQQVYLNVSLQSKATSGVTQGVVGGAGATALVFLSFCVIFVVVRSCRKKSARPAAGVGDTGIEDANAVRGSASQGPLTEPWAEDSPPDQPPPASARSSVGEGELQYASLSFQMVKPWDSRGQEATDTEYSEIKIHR
Protein translocase subunit SecA (Escherichia coli (strain K12)), sequence (P10408 whole entry): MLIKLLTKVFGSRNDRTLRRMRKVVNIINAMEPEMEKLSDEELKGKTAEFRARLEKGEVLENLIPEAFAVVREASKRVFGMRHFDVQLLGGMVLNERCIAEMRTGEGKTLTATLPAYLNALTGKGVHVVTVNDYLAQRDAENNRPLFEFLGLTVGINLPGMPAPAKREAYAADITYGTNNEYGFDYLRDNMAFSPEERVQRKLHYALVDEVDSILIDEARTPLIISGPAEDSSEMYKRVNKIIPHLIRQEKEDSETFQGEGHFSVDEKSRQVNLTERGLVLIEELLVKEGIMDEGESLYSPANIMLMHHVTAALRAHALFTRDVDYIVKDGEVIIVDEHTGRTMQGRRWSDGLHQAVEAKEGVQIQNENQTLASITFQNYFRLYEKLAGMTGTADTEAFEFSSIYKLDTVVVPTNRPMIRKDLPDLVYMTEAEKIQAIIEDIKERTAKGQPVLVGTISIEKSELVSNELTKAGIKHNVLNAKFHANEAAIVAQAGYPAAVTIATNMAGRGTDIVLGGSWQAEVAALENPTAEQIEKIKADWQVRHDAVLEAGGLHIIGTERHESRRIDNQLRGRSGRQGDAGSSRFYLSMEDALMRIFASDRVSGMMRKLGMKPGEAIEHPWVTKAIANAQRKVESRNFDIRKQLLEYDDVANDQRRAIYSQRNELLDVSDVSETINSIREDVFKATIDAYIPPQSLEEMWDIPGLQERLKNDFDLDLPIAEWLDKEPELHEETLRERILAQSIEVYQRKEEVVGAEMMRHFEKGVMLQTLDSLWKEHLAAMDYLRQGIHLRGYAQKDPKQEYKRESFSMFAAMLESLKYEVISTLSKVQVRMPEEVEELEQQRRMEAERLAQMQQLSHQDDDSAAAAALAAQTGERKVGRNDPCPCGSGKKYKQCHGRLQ
Chromo domain-containing protein 1 (Saccharomyces cerevisiae (strain ATCC 204508 / S288c) (Baker's yeast)), sequence (P32657 whole entry, the tested form may be a part): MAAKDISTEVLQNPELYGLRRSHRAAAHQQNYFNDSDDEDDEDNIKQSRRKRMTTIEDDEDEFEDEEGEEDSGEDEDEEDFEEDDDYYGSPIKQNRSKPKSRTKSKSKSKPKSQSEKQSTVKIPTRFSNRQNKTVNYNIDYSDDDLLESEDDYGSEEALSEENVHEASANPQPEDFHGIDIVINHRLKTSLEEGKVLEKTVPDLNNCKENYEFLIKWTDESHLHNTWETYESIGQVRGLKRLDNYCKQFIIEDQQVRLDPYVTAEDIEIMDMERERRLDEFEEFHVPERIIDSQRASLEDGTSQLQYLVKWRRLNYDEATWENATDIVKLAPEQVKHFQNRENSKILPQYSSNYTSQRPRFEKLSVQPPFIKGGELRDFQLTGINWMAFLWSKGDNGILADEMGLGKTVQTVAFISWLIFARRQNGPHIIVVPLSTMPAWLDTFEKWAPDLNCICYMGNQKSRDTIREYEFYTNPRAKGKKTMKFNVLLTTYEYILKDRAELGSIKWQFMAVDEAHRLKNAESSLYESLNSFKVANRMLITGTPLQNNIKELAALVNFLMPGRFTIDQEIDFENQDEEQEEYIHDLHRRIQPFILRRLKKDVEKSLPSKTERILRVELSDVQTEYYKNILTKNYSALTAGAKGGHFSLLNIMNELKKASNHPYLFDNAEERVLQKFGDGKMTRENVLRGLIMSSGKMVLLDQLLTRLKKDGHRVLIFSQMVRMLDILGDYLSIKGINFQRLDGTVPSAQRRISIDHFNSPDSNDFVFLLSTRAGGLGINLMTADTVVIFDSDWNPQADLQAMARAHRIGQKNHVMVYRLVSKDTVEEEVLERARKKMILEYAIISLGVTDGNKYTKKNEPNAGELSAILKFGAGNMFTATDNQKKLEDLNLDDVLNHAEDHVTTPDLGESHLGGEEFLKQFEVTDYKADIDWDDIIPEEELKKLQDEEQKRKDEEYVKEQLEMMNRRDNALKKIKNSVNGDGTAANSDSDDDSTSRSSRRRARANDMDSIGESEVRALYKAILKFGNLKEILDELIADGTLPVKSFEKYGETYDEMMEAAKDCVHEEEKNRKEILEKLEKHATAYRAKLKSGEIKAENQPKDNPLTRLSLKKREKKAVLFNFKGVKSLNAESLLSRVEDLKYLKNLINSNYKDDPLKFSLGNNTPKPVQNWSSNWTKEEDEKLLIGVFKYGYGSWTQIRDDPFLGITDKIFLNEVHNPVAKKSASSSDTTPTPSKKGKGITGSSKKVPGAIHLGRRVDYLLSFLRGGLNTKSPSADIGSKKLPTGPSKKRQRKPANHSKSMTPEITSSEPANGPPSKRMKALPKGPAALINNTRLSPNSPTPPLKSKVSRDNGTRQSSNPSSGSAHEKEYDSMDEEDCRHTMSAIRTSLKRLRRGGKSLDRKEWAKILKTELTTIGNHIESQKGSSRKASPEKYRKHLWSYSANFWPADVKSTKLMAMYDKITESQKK

`CN(Cc1ccco1)[C@@H]1CN(C(=O)c2ccnnc2)[C@@H]2CCCO[C@H]12`: the Percent Effect in experiment [1] was -2.54%; in experiment [2], 2.74%; in experiment [3], -7.68%; in experiment [4] it was 19.2%; in [5], 7.74%; in experiment [6], -2.4%. Besides, the Percent Effect in experiment [7] was 13.4%; in experiment [8] it was -41.3%; in experiment [9], 3.12%; in [10], 13.6%; in experiment [11] it was -1.74%.

Take `Cc1cnn(CCC(=O)N2C[C@H]3CC[C@@H]2CN(CC(=O)N(C)C)C3)c1`: the Percent Effect in experiment [1] was 0.243%; in [2], 13.5%; in experiment [3], -6.36%; in experiment [4], 7.46%; in experiment [5], 7.34%; in [6] it was 1.91%. The Percent Effect is 17.6% in experiment [7]; 5.29% in experiment [8]; 5.82% in experiment [9]; 17.1% in experiment [10]; -2.52% in experiment [11].

For `Cc1ccc2c(c1)CN(C(=O)C1CCCCC1)C(CN(C)C)CO2` (stereo unspecified), the Percent Effect in experiment [1] is -4.37%; in [2], 12.2%; in experiment [3], 11.3%; in [4], -8.18%; in experiment [5] it was -4.54%; in [6] it was -4.41%. The Percent Effect in [7] is 12%; in experiment [8] it was 8.85%; in experiment [9], 3.23%; in experiment [10] it was 9.09%; in experiment [11], -13.3%.

Take `O=C(CC1CCCC1)N1CCCC1c1nc(O)cc(-c2ccccn2)n1` (stereo unspecified): the Percent Effect is -6.13% in [1]; 20.3% in experiment [2]; 1.3% in [3]; 16.7% in [4]; -0.395% in [5]; -4.41% in [6]. The Percent Effect in experiment [7] was 13.9%; in experiment [8], 1.89%; in [9] it was 6.45%; in experiment [10], 19.5%; in experiment [11] it was -15.4%.

With `c1cnc(NCc2noc3c2CN(C2CCOCC2)CC3)nc1`, the Percent Effect in experiment [1] was -4.67%; in experiment [2], 18.7%; in experiment [3] it was -2.09%; in experiment [4], -2.32%; in experiment [5], 3.86%; in experiment [6] it was -46.8%. For the same compound, the Percent Effect in experiment [7] is 15.7%; in experiment [8], -2.62%; in [9] it was 7.29%; in experiment [10], 22.5%; in [11] it was -7.21%.

On to `Fc1cnc(N2CCn3cc(CNc4ccccn4)nc3C2)nc1`, for which the Percent Effect in experiment [1] is 0.222%; in experiment [2] it was -2.67%; in experiment [3], 7.82%; in experiment [4], 16.2%; in experiment [5] it was -0.193%; in [6] it was -56.1%. Besides, the Percent Effect was 3.76% in [7]; 7.84% in experiment [8]; -1.04% in experiment [9]; -5% in experiment [10]; -2.56% in experiment [11].

As for `Clc1snnc1CN1CCCC(Cn2cncn2)C1` (stereo unspecified), the Percent Effect in experiment [1] is -1.77%; in experiment [2], 17.7%; in [3], -3.42%; in experiment [4], -8.68%; in experiment [5] it was 1.98%; in [6], -1.52%. The Percent Effect is 18.6% in experiment [7]; 6.4% in experiment [8]; 10.3% in experiment [9]; 29.1% in experiment [10]; -10.8% in experiment [11].

Regarding `CCCn1c(C)c(CC(=O)NC)c2c1CC(C)(C)CC2=O`, the Percent Effect in experiment [1] is -4.47%; in experiment [2], 2.6%; in experiment [3], -16%; in [4], 0.225%; in experiment [5], -1.08%; in experiment [6], -6.9%. Besides, the Percent Effect in [7] came to 2.66%; in [8], 2.97%; in [9], 5.38%; in experiment [10] it was 8.64%; in [11], 2.86%.

`CCn1ncc(CN2CCc3c(nc(-c4cccnc4)[nH]c3=O)C2)c1C`: the Percent Effect is -4.9% in experiment [1]; 5.33% in experiment [2]; 9.46% in experiment [3]; 2.36% in [4]; 7.87% in experiment [5]; 0.699% in experiment [6]. In addition, the Percent Effect was 10.3% in experiment [7]; 2.75% in experiment [8]; 5.32% in experiment [9]; 11.5% in experiment [10]; -4.43% in [11].

As for `CC(C)C(=O)N1CCN(C(=O)CCc2nnc(-c3ccccc3)o2)CC1`, the Percent Effect in [1] was -1.03%; in experiment [2], 5.06%; in experiment [3], -0.0997%; in experiment [4], 0.624%; in experiment [5] it was -4.06%; in [6], 4.94%. In addition, the Percent Effect in experiment [7] is 0.901%; in experiment [8] it was 16.1%; in experiment [9] it was 3.45%; in experiment [10], 8.86%; in experiment [11] it was -7.27%.

Take `O=C(CSc1ccc2c(c1)OCCO2)NS(=O)(=O)C1CCCCC1`: the Percent Effect is -2.58% in [1]; -1.39% in experiment [2]; 3.64% in experiment [3]; -7.65% in experiment [4]; -6.71% in experiment [5]; 3.09% in [6]. In addition, the Percent Effect in experiment [7] is 11.4%; in experiment [8], 9.49%; in [9], -1.05%; in experiment [10], -5.13%; in experiment [11] it was -0.962%.

The values are drawn from ChEMBL document CHEMBL3988442, “University of Dundee, Small-Polar-MMV Screening Library” (2021).
